This passage reports Potency results from PubChem BioAssay (NCATS).

Test in all cases: qHTS profiling for inhibitors of Plasmodium falciparum proliferation (AID 504749); note: nearly all actives have a fitted effect of over 60% in size
Common to all, as to conditions: P. falciparum in erythrocytes, SYBR Green DNA, 72 h; series mostly up to 28.7 µM
A general note: In qHTS, concentration-response curves come from the screen itself.

One assay concerns CP191. An outline of the steps: (§1)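 Infected RBCs, 0.3% parasitemia/2.5% Hct final; cpd 72 h, 37 C, 5% CO2; lysis buffer with saponin/triton/SYBR Green I, o/n RT dark; FI 485/535; norm. to artemisinin (0.29 uM) and DMSO.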
The test system of another assay is CP192. An outline of the steps: as §1
Another assay concerns CP194. In a few lines: as §1
A further assay deals with CP201. In a few lines: as §1
The next assay relates to CP203. In a few lines: as §1
Another assay concerns CP211. In a few lines:
as §1

The test system of another assay is CP215. In a few lines: as §1
The subject of a further assay is CP217. An outline of the steps:
as §1

A further assay concerns CP237. An outline of the steps:
as §1

The subject of a further assay is CP238. An outline of the steps: as §1

Results filed as inconclusive are left out. Activity calls are given as the source filed them. Calls come from the whole dose curve; as a rule, active = well fitted inhibition curve with a large enough effect; inconclusive = small, poorly fitted or top-dose-only effect; inactive = flat fitted curve, though single readings scatter.
Potency is the fitted concentration of half-maximal effect.

As to `CN1CCN(c2c(F)cc3c(=O)c(C(=O)O)cn(CCF)c3c2F)CC1`, the Potency result in the assay with CP191, in the assay with CP192, in the assay on CP194, with CP201, in the assay on CP203 and in the assay on CP211 was “inactive” in each case. Moreover, the Potency result in the assay on CP215, with CP217, in the assay with CP237 and in the assay with CP238 was “inactive” throughout.

`Nc1nc(N)c2nc(CNc3ccc(C(=O)NC(CCC(=O)O)C(=O)O)cc3)cnc2n1` (stereo not given): the Potency entry in the assay with CP191, in the assay with CP192, with CP194, in the assay on CP201, with CP203 and in the assay on CP211 was “inactive” throughout. The Potency result in the assay on CP215, in the assay with CP217, in the assay with CP237 and with CP238 was “inactive” in each case.

`CC(=O)Oc1ccccc1C(=O)Nc1ncc([N+](=O)[O-])s1`: the Potency entry in the assay with CP191, with CP192, with CP194, in the assay with CP201, in the assay with CP203 and in the assay on CP211 was “inactive” each time. For the same compound, the Potency entry with CP215, in the assay with CP217 and in the assay with CP238 was “inactive” each time. Also, the Potency in the assay on CP237 is 12600 nM (active).

With `CN1CCN(c2c(F)cc3c(=O)c(C(=O)O)cn4c3c2OCN4C)CC1`, the Potency entry in the assay with CP191, in the assay on CP192, in the assay on CP194, in the assay on CP201, in the assay on CP203 and in the assay with CP211 was “inactive” in each case. Also, the Potency result with CP215, in the assay on CP217, in the assay with CP237 and with CP238 was “inactive” each time.

Turning to `CCOCC(O)COc1ccc(NC(=O)CC[S+](C)C)cc1` (stereo not given), the Potency result in the assay with CP191, in the assay on CP192, in the assay on CP194, with CP201, in the assay on CP203 and with CP211 was “inactive” throughout. For the same compound, the Potency entry in the assay with CP215, in the assay on CP217, with CP237 and in the assay on CP238 was “inactive” throughout.

Consider `COc1nc(N)nc2c1ncn2[C@@H]1O[C@H](CO)[C@@H](O)[C@@H]1O`, for which the Potency entry with CP191, in the assay on CP192, with CP194, in the assay with CP201, with CP203 and in the assay on CP211 was “inactive” throughout. Further, the Potency result with CP215, in the assay with CP217, in the assay on CP237 and with CP238 was “inactive” throughout.

Take `S=P(N1CC1)(N1CC1)N1CC1`: the Potency result in the assay on CP191, in the assay on CP192, in the assay with CP194, in the assay with CP201, with CP203 and in the assay with CP211 was “inactive” in each case. Besides, the Potency entry in the assay with CP215, in the assay with CP217, in the assay on CP237 and in the assay with CP238 was “inactive” in each case.

Consider `N=C(N)c1ccc(OCCCCCOc2ccc(C(=N)N)cc2)cc1`, for which the Potency with CP191 was 398 nM (active); in the assay with CP192, 1070 nM (active); in the assay with CP194 it was 849 nM (active); in the assay on CP201, 1690 nM (active); with CP203 it was 953 nM (active); with CP211, 849 nM (active). Further, the Potency in the assay on CP215 is 1070 nM (active); in the assay on CP217, 2240 nM (active); with CP237, 251 nM (active); in the assay with CP238, 2240 nM (active).

For the compound `Nc1ccc(S(=O)(=O)Nc2ccccn2)cc1`, the Potency result in the assay with CP191, with CP192, in the assay with CP194, in the assay on CP201, in the assay with CP203 and with CP211 was “inactive” each time. The Potency result in the assay with CP215, in the assay on CP217, with CP237 and in the assay with CP238 was “inactive” throughout.

For `CN(Cc1cc(Br)cc(Br)c1N)C1CCCCC1`, the Potency result with CP191, in the assay with CP192, with CP194, with CP201, with CP203 and with CP211 was “inactive” in each case. The Potency result in the assay on CP215 and in the assay on CP217 was “inactive” throughout.

With `Cn1nnc2c(C(N)=O)ncn2c1=O`, the Potency result in the assay with CP191, with CP192, with CP194, with CP201, in the assay with CP203 and with CP211 was “inactive” each time. Also, the Potency result with CP217, in the assay with CP237 and with CP238 was “inactive” each time.

As to `CC1=CC(=O)c2ccccc2C1=O`, the Potency result in the assay on CP191, in the assay with CP192, in the assay with CP194, in the assay on CP201, with CP203 and with CP211 was “inactive” in each case. Also, the Potency result in the assay with CP215, with CP217 and with CP238 was “inactive” in each case.

Consider `O=NN(CCCl)C(=O)NC1CCCCC1`, for which the Potency result in the assay on CP191, in the assay on CP192, in the assay on CP194, in the assay on CP201, in the assay on CP203 and in the assay on CP211 was “inactive” throughout. The Potency result in the assay with CP215, in the assay with CP217, in the assay with CP237 and with CP238 was “inactive” throughout.

With `N[C@@H](C(=O)N[C@@H]1C(=O)N2C(C(=O)O)=C(Cl)CS[C@H]12)c1ccccc1`, the Potency result with CP191, in the assay on CP192, with CP194, in the assay with CP201, in the assay on CP203 and with CP211 was “inactive” each time. Besides, the Potency result in the assay with CP215, in the assay with CP217, in the assay on CP237 and with CP238 was “inactive” throughout.

As for `Cc1cccc(Nc2ccncc2S(=O)(=O)NC(=O)NC(C)C)c1`, the Potency entry in the assay on CP191, in the assay on CP192, with CP194, in the assay on CP201, in the assay with CP203 and in the assay on CP211 was “inactive” in each case. The Potency result with CP215, in the assay with CP217, in the assay with CP237 and in the assay with CP238 was “inactive” each time.

As to `CNC1CCCN(c2c(F)cc3c(=O)c(C(=O)O)cn(C4CC4)c3c2OC)C1` (stereo not given), the Potency entry with CP191, with CP192, with CP194, in the assay with CP201, with CP203 and in the assay on CP211 was “inactive” each time. Also, the Potency result with CP215, with CP217, with CP237 and in the assay with CP238 was “inactive” throughout.

As to `CN(CCOc1ccc(CC2SC(=O)NC2=O)cc1)c1ccccn1` (stereo not given), the Potency entry with CP191, with CP192, in the assay with CP194, in the assay with CP201, with CP203 and in the assay on CP211 was “inactive” throughout. In addition, the Potency entry with CP215, in the assay on CP217, with CP237 and with CP238 was “inactive” each time.

Turning to `COc1ncnc(NS(=O)(=O)c2ccc(N)cc2)c1OC`, the Potency result with CP191, with CP192, in the assay on CP194, in the assay with CP201, in the assay with CP203 and with CP211 was “inactive” in each case. The Potency entry with CP215, in the assay with CP217, with CP237 and in the assay with CP238 was “inactive” throughout.

As for `COc1cc(NCc2ccc3nc(N)nc(N)c3c2C)cc(OC)c1OC`, the Potency with CP191 was 251 nM (active); with CP192, 3010 nM (active); in the assay with CP194, 2690 nM (active); in the assay on CP201, 4780 nM (active); with CP203, 4780 nM (active); with CP215, 675 nM (active). Moreover, the Potency in the assay on CP217 is 282 nM (active); with CP237, 141 nM (active); in the assay on CP238, 631 nM (active).
